For orientation: inhibition means the relative decrease from the control value, in per cent.

The structures appear in SMILES notation. “And” between values parts separate entries of the source, which are not always exact repeats. Equal values may be shown once.

Chain of Apelin receptor (Homo sapiens) (P35414 whole entry, looked up): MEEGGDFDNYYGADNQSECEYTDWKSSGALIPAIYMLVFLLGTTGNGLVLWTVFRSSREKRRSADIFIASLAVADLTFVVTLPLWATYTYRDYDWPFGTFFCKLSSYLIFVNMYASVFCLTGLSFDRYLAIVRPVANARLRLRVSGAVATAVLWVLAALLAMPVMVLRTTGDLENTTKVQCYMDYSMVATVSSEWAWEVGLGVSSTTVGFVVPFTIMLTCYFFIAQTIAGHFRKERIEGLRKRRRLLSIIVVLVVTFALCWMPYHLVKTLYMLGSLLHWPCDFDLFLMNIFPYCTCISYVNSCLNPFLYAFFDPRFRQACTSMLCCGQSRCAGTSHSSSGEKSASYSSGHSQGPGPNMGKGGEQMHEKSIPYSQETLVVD

The experiment has as its target Apelin receptor (Homo sapiens) (UniProt P35414). The experiment in a line: apelin receptor (APJ) antagonists, SAR follow-up, counter-screen for CXCR6 antagonist project, cell-based, beta-arrestin, DiscoveRx, panel, CHO-K1 (AID 651598). The settings on record: CHO-K1 PathHunter beta-arrestin luminescence, antagonist mode; run 5, at 80 µM (top of the series). (In general: Counterscreens check selectivity or assay interference.)
As for `COc1cc(C(=O)NC2CC3CCC(C2)N3CC(=O)Nc2ccccc2)cc(OC)c1OC` (stereo not drawn), the inhibition is -14.1% and -9.09%.
The same measure for `COc1cc(C(=O)NC2CC3CCCC(C2)N3CC(=O)Nc2ccccc2)cc(OC)c1OC` (stereo not drawn): 11% and 14.6% and 16%; for `COc1cc(C(=O)NC2CCN(CC(=O)Nc3ccccc3)CC2)cc(OC)c1OC`: -5.74%.

Source of the values: PubChem BioAssay AID651598 (Sanford-Burnham Center for Chemical Genomics, 2012).
